Source: PubChem (Broad Institute)
aSyn 5UTR act: Activators working through SNCA 5'UTR binding (MLPCN); activity score, % (tested at 7.5 µM), hits read low; alpha-synuclein 5'UTR reporter, activators screen; actives 7.1% (n = 300,000); AID 1814; in the data active means activity score below about -60%
Numbers without * were called inactive. The sample as a whole holds a higher share of hits than the screen did.

Results for Cc1ccnc(NC(=O)Nc2ccc3c(c2)N(C)C(=O)CS3)c1 ?
aSyn 5UTR act: -97*

Results for Cc1ccccc1NC(=S)c1ccc2ccccc2n1 ?
aSyn 5UTR act: -110*

Results for CC(C)(C)c1cc(-n2ccnc2)n2ncc(-c3ccc(Cl)cc3)c2n1 ?
aSyn 5UTR act: -67*

How did CC(C)C1CC(=O)NC(SCC(=O)Nc2ccc(Br)cc2)=C1C#N (stereo unspecified) do in these assays?
aSyn 5UTR act: -74*

Results for Cc1ccc(-c2cc(-c3ccccc3Cl)[nH]n2)c(O)c1 ?
aSyn 5UTR act: -221*

What do the screens show for `CCc1ccc(NC(=O)c2cccnc2)cc1`?
aSyn 5UTR act: -79*

What do the screens show for `CCOC(=O)c1sc(NC(=O)CSc2nc3c(cc2C#N)CCCCC3)c(C#N)c1C`?
aSyn 5UTR act: -143*

What do the screens show for `Cc1ccc(-c2cc(N)n(-c3ccc(C)cc3)n2)cc1`?
aSyn 5UTR act: -124*

Results for COC(=O)c1cn(CCOc2ccccc2)c2ccccc12 ?
aSyn 5UTR act: -153*

How did COC(=O)/C(=C\C(=O)c1ccccc1)Nc1cccc(C(F)(F)F)c1 do in these assays?
aSyn 5UTR act: -185*

Results for O=C(/C=C/c1ccc(Cl)cc1)NCc1ccco1 ?
aSyn 5UTR act: -87*

Results for CCN1/C(=C2/SC(=S)N(C)C2=O)C=Cc2cc(C)ccc21 ?
aSyn 5UTR act: -68*

Results for CCCOc1ccc(N2C(=O)CC(N(O)c3ccccc3)C2=O)cc1 (stereo unspecified) ?
aSyn 5UTR act: -77*

How did COC(=O)CN1C(=O)S/C(=C/c2ccc(N3CCCCC3)o2)C1=O do in these assays?
aSyn 5UTR act: -89*

Results for O=C(O)CC1=C(Nc2ccccc2)C(=O)N(c2ccccc2)C1c1ccc(Br)cc1 (stereo unspecified) ?
aSyn 5UTR act: -104*

How did Cc1ccc(/C=N/N2CCOCC2)s1 do in these assays?
aSyn 5UTR act: -101*

How did Oc1ccc(-c2csc(NCc3ccco3)n2)cc1 do in these assays?
aSyn 5UTR act: -177*

What do the screens show for `Cc1ccc(NCC(=O)Nc2ccc(Br)cc2)cc1F`?
aSyn 5UTR act: -77*

What do the screens show for `O=C(Cn1nnc2ccccc21)NCc1ccccc1`?
aSyn 5UTR act: -100*

What do the screens show for `CC(=O)Oc1ccc(C(=O)Nc2ccc(C3(C#N)CCCC3)cc2)cc1`?
aSyn 5UTR act: -142*

How did O=C(NC(=S)NCCC1=CCCCC1)c1ccc(Br)o1 do in these assays?
aSyn 5UTR act: -115*

What do the screens show for `Cc1sc2c(c1C)C(=O)NC(c1ccccc1F)N2` (stereo unspecified)?
aSyn 5UTR act: -115*

How did CCOc1ccc(OCc2ccc(C(=O)Nc3cccnc3)o2)cc1 do in these assays?
aSyn 5UTR act: -81*

How did O=C(CNC(=O)c1ccccc1Cl)c1ccccc1 do in these assays?
aSyn 5UTR act: -113*

What do the screens show for `Cc1nc2ccc(NC(=O)c3ccc(Cl)s3)cc2s1`?
aSyn 5UTR act: -238*

What do the screens show for `CN(c1cccc(NC(=O)c2ccc(C(C)(C)C)cc2)c1)S(C)(=O)=O`?
aSyn 5UTR act: -174*

What do the screens show for `Cn1nccc1C(=O)N/N=C/c1ccccc1[N+](=O)[O-]`?
aSyn 5UTR act: -89*

Results for CCc1ccc(NC(=O)c2cnc(SC)nc2C)cc1 ?
aSyn 5UTR act: -93*

How did CC1(C)Cc2c(sc(NC(=O)c3ccco3)c2C(=O)O)CO1 do in these assays?
aSyn 5UTR act: -81*
